ChEMBL document CHEMBL1961873, “Compounds: GSK PKIS; Assays: Nanosyn kinase panel” (2012)

Biological target: Protein-tyrosine kinase 2-beta (Homo sapiens) (UniProt Q14289);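 also: values are the mean percent inhibition of PYK2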
Conditions: at 1 µM

Sequence of Protein-tyrosine kinase 2-beta (Homo sapiens) (Q14289 whole entry, looked up): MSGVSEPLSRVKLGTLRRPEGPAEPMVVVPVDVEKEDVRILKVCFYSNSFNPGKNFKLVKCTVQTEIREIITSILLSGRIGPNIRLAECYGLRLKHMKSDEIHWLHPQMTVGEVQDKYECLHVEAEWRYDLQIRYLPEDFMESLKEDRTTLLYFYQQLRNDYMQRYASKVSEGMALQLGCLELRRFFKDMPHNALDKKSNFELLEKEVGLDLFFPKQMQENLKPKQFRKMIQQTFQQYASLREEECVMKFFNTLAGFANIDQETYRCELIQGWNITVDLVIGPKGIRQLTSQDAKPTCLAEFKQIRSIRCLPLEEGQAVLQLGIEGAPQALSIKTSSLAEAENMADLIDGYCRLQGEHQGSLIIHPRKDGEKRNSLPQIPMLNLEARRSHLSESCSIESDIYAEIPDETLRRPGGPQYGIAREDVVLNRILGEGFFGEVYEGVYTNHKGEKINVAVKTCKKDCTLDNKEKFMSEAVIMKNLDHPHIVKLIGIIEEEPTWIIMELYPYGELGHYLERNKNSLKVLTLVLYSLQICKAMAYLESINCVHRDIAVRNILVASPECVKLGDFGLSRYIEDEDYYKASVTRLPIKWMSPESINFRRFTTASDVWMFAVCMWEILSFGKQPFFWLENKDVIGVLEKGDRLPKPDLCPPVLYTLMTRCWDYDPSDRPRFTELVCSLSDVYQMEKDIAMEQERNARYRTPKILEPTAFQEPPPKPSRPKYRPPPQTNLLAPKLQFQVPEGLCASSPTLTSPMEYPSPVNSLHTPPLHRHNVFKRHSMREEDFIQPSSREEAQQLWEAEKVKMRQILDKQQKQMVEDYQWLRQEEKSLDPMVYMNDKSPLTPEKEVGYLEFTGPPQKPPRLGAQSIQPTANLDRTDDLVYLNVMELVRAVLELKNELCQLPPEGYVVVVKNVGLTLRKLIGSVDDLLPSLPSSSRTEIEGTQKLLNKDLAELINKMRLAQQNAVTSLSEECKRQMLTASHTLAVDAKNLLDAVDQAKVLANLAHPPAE

SMILES	inhibition [%]
[O-][S+]1CCN(Cc2ccc(-c3ccc4ncnc(Nc5ccc(OCc6ccccc6)c(Cl)c5)c4c3)o2)CC1	1.47
C[C@@H](Oc1cc(-n2cnc3ccc(OC[C@@H](O)CO)cc32)sc1C(N)=O)c1ccccc1Cl	-1.09
OCc1ccc(-c2nc(-c3ccccn3)c(-c3ccc4c(c3)OCO4)[nH]2)cc1	13.1
NS(=O)(=O)c1ccc(Nc2cc(-c3cccc(O)c3)n[nH]2)cc1	12.3
Nc1ccc(C#Cc2cncnc2Nc2ccc(OCc3cccc(F)c3)c(Cl)c2)cc1	0.23
Cc1ccc(Nc2ccnc(Nc3cccc(C(N)=O)c3)n2)cc1O	47.8
CCCN1CCCC(c2ccc(Nc3nc(Nc4cc(F)ccc4C(N)=O)c4cc[nH]c4n3)c(OC)c2)C1 (stereo unspecified)	97.7
N#Cc1cccc(Nc2nccc(-c3cnn4ncccc34)n2)c1	71
COc1cc(Nc2nccc(-c3cnn4ncccc34)n2)cc(OC)c1	95.9
CS(=O)(=O)CCNCc1nc(-c2ccc3ncnc(Nc4ccc(OCc5cccc(C(F)(F)F)c5)cc4)c3c2)cs1	2.41
Cc1ccc(O)cc1Nc1ccnc2ccc(S(C)(=O)=O)cc12	41.3
Cc1nc(-c2ccccc2)n2nc(NCCCN3CCOCC3)ncc12	10.1
COc1cccc(-n2ncc3c(N/N=C/c4ccc(S(C)(=O)=O)cc4)ncnc32)c1	5.9
NC(=O)c1sc(-n2cnc3ccccc32)cc1OCc1ccccc1Br	6.52
CS(=O)(=O)Nc1cccc(-c2ccc3c(NC(=O)C4CC4)n[nH]c3c2)c1	3.01
COc1cccc(-n2ncc3c(N/N=C/c4ccc(C)cc4)ncnc32)c1	15.8
NS(=O)(=O)c1cccc(Nc2cc(-c3ccc(F)cc3)n[nH]2)c1	12.6

SMILES	inhibition [%]
COC(=O)c1ccc2c(c1)C(=Cc1cc(Br)c(O)c(Br)c1)C(=O)N2	13.8
CCS(=O)(=O)c1ccc(OC)c(Nc2nccc(N(C)c3ccc4c(C)n[nH]c4c3)n2)c1	19
O=S(=O)(CCOCc1ccc(-c2ccc3ncnc(Nc4ccc(OCc5cccc(F)c5)c(Cl)c4)c3c2)o1)c1ccccc1	8.55
Cc1cc(-c2ccccn2)cc(C)c1/C=C/c1cncc(-c2nn[nH]n2)c1	13.3
CN(C)C(=O)O[C@@H]1CN[C@@H](C#Cc2cc3ncnc(Nc4ccc(OCc5cccc(F)c5)c(Cl)c4)c3s2)C1	3.14
Oc1cccc(-c2nc(-c3ccccc3)[nH]c2-c2ccncc2)c1	14.2
CN1CCN(C(=O)c2ccc(NC(=O)Nc3ccc(N(C)c4ccnc(Nc5ccc(CS(C)(=O)=O)cc5)n4)cc3)cc2)CC1	88.6
COc1cc(/C=N/Nc2ncnc3c2cnn3C(C)C)ccc1O	21.9
FC(F)(F)c1ccc(-c2nn3ncccc3c2-c2ccnc(Nc3ccc4c(c3)OCCO4)n2)cc1	1.96
Nc1nccc(-c2c(-c3ccc(F)cc3)ncn2CCCN2CCOCC2)n1	8.65
Cc1ccc(C(=O)NC2CC2)cc1-c1ccc2[nH]ncc2c1	-8.03
COc1cc2ncn(-c3cc(OCc4ccccc4S(C)(=O)=O)c(C#N)s3)c2cc1OC	25.6
COc1ccc2ncnc(Nc3ccc(OCc4ccccc4)cc3)c2c1	5.66
COC(=O)Nc1nc2cc(Oc3ccc(NC(=O)Nc4cccc(Br)c4)cc3)ccc2[nH]1	9.53
Cc1ccc2c(-c3ccnc(Nc4cccc(C(F)(F)F)c4)n3)c(-c3ccccc3)nn2n1	59.5
COc1cc2ncnc(Nc3ccc(C)c(O)c3)c2cc1OC	18.9

Biological target: Proto-oncogene tyrosine-protein kinase receptor Ret (Homo sapiens) (UniProt P07949);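 also: reported figure is the mean of RET inhibition measurements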
Sequence (P07949 whole entry): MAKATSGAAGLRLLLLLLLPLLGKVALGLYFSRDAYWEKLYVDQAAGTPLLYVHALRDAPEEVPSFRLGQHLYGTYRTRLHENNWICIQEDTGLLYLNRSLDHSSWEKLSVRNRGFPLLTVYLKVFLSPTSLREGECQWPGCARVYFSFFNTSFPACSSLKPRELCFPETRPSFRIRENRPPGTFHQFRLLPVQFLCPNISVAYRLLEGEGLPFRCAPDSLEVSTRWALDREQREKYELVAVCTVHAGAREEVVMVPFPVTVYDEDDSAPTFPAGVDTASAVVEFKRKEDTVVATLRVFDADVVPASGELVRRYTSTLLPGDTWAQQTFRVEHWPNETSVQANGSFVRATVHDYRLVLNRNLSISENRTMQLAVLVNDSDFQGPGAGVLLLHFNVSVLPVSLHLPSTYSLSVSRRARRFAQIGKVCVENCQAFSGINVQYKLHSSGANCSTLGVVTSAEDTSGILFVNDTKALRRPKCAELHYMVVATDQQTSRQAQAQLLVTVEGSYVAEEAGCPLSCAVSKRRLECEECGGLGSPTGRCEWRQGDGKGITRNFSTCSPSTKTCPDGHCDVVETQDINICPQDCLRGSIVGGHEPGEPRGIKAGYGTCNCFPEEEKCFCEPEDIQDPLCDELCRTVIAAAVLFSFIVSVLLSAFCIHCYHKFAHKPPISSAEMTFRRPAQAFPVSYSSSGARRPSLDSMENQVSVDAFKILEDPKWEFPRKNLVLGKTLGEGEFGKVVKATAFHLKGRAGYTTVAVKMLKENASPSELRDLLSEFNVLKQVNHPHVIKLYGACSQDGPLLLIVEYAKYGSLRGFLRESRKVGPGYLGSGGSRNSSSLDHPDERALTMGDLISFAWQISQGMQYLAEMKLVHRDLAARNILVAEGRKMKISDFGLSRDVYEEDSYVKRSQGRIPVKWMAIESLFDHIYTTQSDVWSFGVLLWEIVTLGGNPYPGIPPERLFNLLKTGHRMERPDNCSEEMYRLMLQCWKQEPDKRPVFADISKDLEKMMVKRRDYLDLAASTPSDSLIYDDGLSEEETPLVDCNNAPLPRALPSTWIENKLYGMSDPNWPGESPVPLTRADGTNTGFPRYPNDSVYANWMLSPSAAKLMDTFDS
Conditions: at 0.1 µM

SMILES	inhibition [%]
[O-][S+]1CCN(Cc2ccc(-c3ccc4ncnc(Nc5ccc(OCc6ccccc6)c(Cl)c5)c4c3)o2)CC1	3.12
C[C@@H](Oc1cc(-n2cnc3ccc(OC[C@@H](O)CO)cc32)sc1C(N)=O)c1ccccc1Cl	0.87
OCc1ccc(-c2nc(-c3ccccn3)c(-c3ccc4c(c3)OCO4)[nH]2)cc1	4.72
NS(=O)(=O)c1ccc(Nc2cc(-c3cccc(O)c3)n[nH]2)cc1	6.46
Nc1ccc(C#Cc2cncnc2Nc2ccc(OCc3cccc(F)c3)c(Cl)c2)cc1	6.12
Cc1ccc(Nc2ccnc(Nc3cccc(C(N)=O)c3)n2)cc1O	73.5
CCCN1CCCC(c2ccc(Nc3nc(Nc4cc(F)ccc4C(N)=O)c4cc[nH]c4n3)c(OC)c2)C1 (stereo unspecified)	8.63
N#Cc1cccc(Nc2nccc(-c3cnn4ncccc34)n2)c1	8.71
COc1cc(Nc2nccc(-c3cnn4ncccc34)n2)cc(OC)c1	9.58
CS(=O)(=O)CCNCc1nc(-c2ccc3ncnc(Nc4ccc(OCc5cccc(C(F)(F)F)c5)cc4)c3c2)cs1	5.26
Cc1ccc(O)cc1Nc1ccnc2ccc(S(C)(=O)=O)cc12	81.8
Cc1nc(-c2ccccc2)n2nc(NCCCN3CCOCC3)ncc12	0.76
COc1cccc(-n2ncc3c(N/N=C/c4ccc(S(C)(=O)=O)cc4)ncnc32)c1	11.4
NC(=O)c1sc(-n2cnc3ccccc32)cc1OCc1ccccc1Br	9.37
CS(=O)(=O)Nc1cccc(-c2ccc3c(NC(=O)C4CC4)n[nH]c3c2)c1	-0.07
COc1cccc(-n2ncc3c(N/N=C/c4ccc(C)cc4)ncnc32)c1	3
NS(=O)(=O)c1cccc(Nc2cc(-c3ccc(F)cc3)n[nH]2)c1	4.74

SMILES	inhibition [%]
COC(=O)c1ccc2c(c1)C(=Cc1cc(Br)c(O)c(Br)c1)C(=O)N2	7.67
CCS(=O)(=O)c1ccc(OC)c(Nc2nccc(N(C)c3ccc4c(C)n[nH]c4c3)n2)c1	64.8
O=S(=O)(CCOCc1ccc(-c2ccc3ncnc(Nc4ccc(OCc5cccc(F)c5)c(Cl)c4)c3c2)o1)c1ccccc1	5.25
Cc1cc(-c2ccccn2)cc(C)c1/C=C/c1cncc(-c2nn[nH]n2)c1	5.88
CN(C)C(=O)O[C@@H]1CN[C@@H](C#Cc2cc3ncnc(Nc4ccc(OCc5cccc(F)c5)c(Cl)c4)c3s2)C1	3.72
Oc1cccc(-c2nc(-c3ccccc3)[nH]c2-c2ccncc2)c1	27.4
CN1CCN(C(=O)c2ccc(NC(=O)Nc3ccc(N(C)c4ccnc(Nc5ccc(CS(C)(=O)=O)cc5)n4)cc3)cc2)CC1	38.8
COc1cc(/C=N/Nc2ncnc3c2cnn3C(C)C)ccc1O	61.1
FC(F)(F)c1ccc(-c2nn3ncccc3c2-c2ccnc(Nc3ccc4c(c3)OCCO4)n2)cc1	8.08
Nc1nccc(-c2c(-c3ccc(F)cc3)ncn2CCCN2CCOCC2)n1	4.75
Cc1ccc(C(=O)NC2CC2)cc1-c1ccc2[nH]ncc2c1	-2.17
COc1cc2ncn(-c3cc(OCc4ccccc4S(C)(=O)=O)c(C#N)s3)c2cc1OC	18.2
COc1ccc2ncnc(Nc3ccc(OCc4ccccc4)cc3)c2c1	3.22
COC(=O)Nc1nc2cc(Oc3ccc(NC(=O)Nc4cccc(Br)c4)cc3)ccc2[nH]1	69.7
Cc1ccc2c(-c3ccnc(Nc4cccc(C(F)(F)F)c4)n3)c(-c3ccccc3)nn2n1	15.4
COc1cc2ncnc(Nc3ccc(C)c(O)c3)c2cc1OC	83.6
